Sampled rows, rich in hits. Any-hit rate of the full collection: about 19%.
IL1B secr inh: blocks inflammasome-driven IL-1 beta release | THP-1 LPS/ATP IL-1B secretion, AlphaLISA, 16 h; stronger effect = lower value | activity change, % at 57.5 µM | 360,000 compounds, 4.7% hits | AID 743279; in the data active = activity change below about -50%; inconclusive = mostly about -30% to -49%
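Secreted IL-1B measured by AlphaLISA bead assay after 16 h compound exposure of THP-1 cells; compounds (final up to 57.5 uM) added 1 h before LPS (250 ng/mL) and ATP (1.25 mM) stimulation; lower signal means less secretion.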
TDP1 cell noCPT: qHTS for Inhibitors of human tyrosyl-DNA phosphodiesterase 1 (TDP1): qHTS in cells in absence of CPT; DT40 Tdp1-/- hTDP1 cells, no CPT, ATP luminescence, 48 h; AID 686978, 2013; Potency, µM (highest dose often 46.2 µM), for the others: at the top dose activity change, negative = growth inhibition, usual class: inhibitors; 420,000 compounds, 15% hits; note: potency is the fitted concentration of half-maximal effect; nearly all actives have a fitted effect of over 55% in size
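Compound effects on proliferation are scored in DT40 Tdp1-/-;hTDP1 cells in the absence of CPT. ATP levels (CellTiter-Glo luminescence) are recorded after a ≥48 hr, 37 °C incubation.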
HT1080 IDH1KD tx: kills HT-1080 cells with IDH1 knockdown | HT-1080 IDH1 knockdown viability, ATP luminescence, 48 h | Potency, µM (highest dose often 46.1 µM), without a hit: at the top dose activity, negative = toxicity, hits mostly cytotoxic | 360,000 compounds, 2% hits;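 note: potency is the fitted concentration of half-maximal effect; 0% = DMSO wells and -100% = cell-free medium wells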
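Assay cells: HT-1080 with IDH1 knockdown, 750 per well, RPMI/5% FBS. Exposure: 48 h at 37 °C following 2 h pre-incubation. Read: CellTiter-Glo luminescence; fitted concentration-response, curve class assigned.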
HT1080-NT tox: kills 2HG-producing HT-1080-NT fibrosarcoma cells. HT-1080-NT fibrosarcoma viability, CellTiter-Glo ATP luminescence, 48 h. Potency, µM (top dose mostly 46.1 µM), inactives show top-dose activity, negative = less viability, most hits filed as cytotoxic. 360,000 compounds, 1.6% hits;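 note: NT is the 2HG producing partner of a matched IDH1 knockdown line; potency is the fitted concentration of half-maximal effect; 0% = DMSO-treated cells and -100% = media-only wells without cells; nearly all actives have a fitted effect of over 55% in size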
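HT-1080-NT; 750 cells/well; 5% FBS RPMI; 48 h compound, 37 degrees C; CellTiter-Glo luminescence; curve fitting and curve-class assignment.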
TDP1 cell CPT: DT40-hTDP1 cell growth loss with CPT. chicken DT40 Tdp1-/-;hTDP1 cells + 20 nM CPT, ATP luminescence, 48 h. Potency, µM (highest dose often 46.2 µM), for inactives: top-dose activity change, negative = growth inhibition, actives largely listed as inhibitors. 420,000 compounds, 12% hits. AID 686979; note: potency is the fitted concentration of half-maximal effect; nearly all actives have a fitted effect of over 55% in size
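Cell growth measured by CellTiter-Glo luminescence after a minimum 48 h, 37 C compound exposure with 20 nM CPT in Tdp1-knockout DT40 cells stably expressing hTDP1, seeded 400/well; qHTS titration format.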
Numbers without * were called inactive; ? = inconclusive; nt = not tested or not shown; ! = not confirmed by another sample. Unless noted, calls come from the whole dose curve; as a rule, active = well fitted curve in the direction sought with a large enough effect; inconclusive = small, poorly fitted or top-dose-only effect, or another doubt; inactive = no such curve, though single readings can be large; an effect the other way counts as inactive or inconclusive. Unless noted, % is set by controls: 0 for no effect and ±100 for the full control effect.

SMILES | IL1B secr inh | TDP1 cell noCPT | HT1080 IDH1KD tx | HT1080-NT tox | TDP1 cell CPT
CCCNC(=O)Cn1nc(C(F)(F)F)cc1C | 27 | -7% | 23% | 25% | -3%
COc1cc2ncnc(Nc3ccc4c(c3)OCO4)c2cc1OC | ? | -1% | 7% | 17% | -24%
Cc1ncc(C(=O)O)c(C(=O)O)c1N | -7 | -14% | 0% | 1% | 4%
CCOc1ccccc1NC(=O)c1c(NC(=O)c2ccccc2C)sc2c1CCC(C)C2 (stereo unspecified) | nt | -11% | nt | nt | 2%
[O-]/C(=C(\C(=S)Nc1cccc2ccccc12)[n+]1ccccc1)c1ccc(OC(F)F)cc1 | 18 | 21µM* | -17% | -11% | ?
COc1ccc(Br)c(Cn2c(C)c(C(=O)NCc3ccccc3C(F)(F)F)sc2=O)c1 | -13 | ? | 10% | 2% | ?
O=C(NCCc1c[nH]c2ccccc12)C(=O)NCC1OCCN1S(=O)(=O)c1ccc(Cl)cc1 (stereo unspecified) | 7 | 21µM* | 1% | 0% | ?
COC(=O)[C@@]1(Cc2ccc(F)cc2)[C@H]2c3cc(C(=O)N(C)C)n(CCc4c[nH]c5ccc(O)cc45)c3C[C@H]2CN1C(=O)c1ccccc1 | -5 | ? | -13% | -18% | ?
CCOC(=O)C1CCCN(c2c(C(=O)c3ccccc3)cnc3ccccc23)C1 (stereo unspecified) | 22 | -29% | -9% | -17% | -10%
CC(=O)OC1CC(C)(C)N(OC(=O)c2ccc(N)cc2)C(C)(C)C1 | 24 | -20% | 11% | 18% | ?
COc1ccc(OC)c(NC(=O)CCN2CCN(c3ccccc3F)CC2)c1 | -21 | 13µM* | 7% | 2% | 29µM*
CN(CC(=O)Nc1ccc(N2CCOCC2)cc1)C(=O)CSc1ccc(Br)cc1 | 1 | 15µM* | -7% | -2% | ?
COC(=O)CCCC[C@@H]1O[C@H](CCc2ccccc2)CC2=C1C(=O)OC(C)(C)O2 | -6 | -85% | -7% | -5% | ?
COc1ccc(OCc2nn3c(Cn4cnc5ccccc54)nnc3s2)cc1 | 2 | ? | -22% | ? | 21µM*
Cc1cc(NC(=O)COC(=O)CNC(=O)c2cccs2)c([N+](=O)[O-])cc1C | -3 | -4% | -6% | -3% | -14%
CC(C)C[C@@H]1O[C@H](CCc2ccccc2)CC2=C1C(=O)OC(C)(C)O2 | 0 | ? | 23µM* | ? | ?
CN(C)Cc1csc(NC(=O)Nc2ccccc2Oc2ccccc2)n1 | -104* | ? | ? | 16µM* | ?
COc1ccc(C)cc1Nc1nc(N)c2ccccc2n1 | -93* | ? | ? | ? | ?
O=C(NCCCN1CCN(c2ccc(F)cc2)CC1)c1ccc2nc(Cc3ccccc3)oc2c1 | nt | 21µM* | nt | nt | 13µM*
O=C(Nc1ccc(Br)cc1)c1cnc[nH]1 | 22 | 3% | 1% | 0% | 0%
Cc1ccccc1OCCCCc1c(C)n[nH]c1C | -17 | 18µM* | ? | ? | ?
COc1ccc(NC(=O)CSc2nc3ccccc3nc2Cc2ccc(C)cc2)cc1Cl | nt | ? | nt | nt | 13µM*
CCOC(=O)c1ccc(-c2ccc(N3C(c4ccsc4)=Cc4ccc(F)cc4C3c3c[nH]c4ccc(C#N)cc34)cc2)cc1F (stereo unspecified) | 48 | ? | 8% | 2% | -22%
COc1ccc(OC)c(-c2cc(C(=O)NC3CCCC3)c3ccccc3n2)c1 | -6 | ? | -11% | -6% | -11%
Cn1cnc([N+](=O)[O-])c1Oc1cccc(O)c1 | -105* | 23µM* | -23% | -7% | ?
SMILES | IL1B secr inh | TDP1 cell noCPT | HT1080 IDH1KD tx | HT1080-NT tox | TDP1 cell CPT
COc1ccc(Cl)cc1NC(=O)Cn1nnc(C(=O)NCc2ccc3c(c2)OCO3)c1N | 2 | ? | -12% | 0% | ?
O=S1(=O)N=C(N/N=C/c2cccs2)c2ccccc21 | -99* | ? | ? | -28% | -6%
CCCCc1ccc(NC(=O)CSC2=NN3CCCC(=O)N=C3S2)cc1 | 36 | ? | ? | ? | ?
CCOc1cc(-c2sc(Nc3cc(C)ccc3OC)n[n+]2-c2ccccc2)ccc1OC | 3 | 16µM* | -9% | -6% | 15µM*
Fc1ccc(F)c(C2=NNC(=Nc3ccccc3F)SC2)c1 | -8 | 16µM* | ? | ? | ?
CCOc1ccc(CCNC(=O)CSc2cc(=O)n(C)c3ccccc23)cc1OCC | -2 | ? | 4% | 2% | -29%
Cc1cccn2c(=O)c3cc(S(=O)(=O)c4ccccc4)c(=N)n(Cc4ccco4)c3nc12 | -18 | 15% | 17% | 25% | 0%
CS(=O)(=O)c1ccc(C(=O)NCC2(N3CCOCC3)CCCCC2)cc1 | -6 | -15% | 1% | 6% | 6%
COc1cccc(Nc2nc(C(N)Cc3ccccc3)cs2)n1 (stereo unspecified) | ? | 16µM* | 12µM* | 29µM* | 13µM*
CCCCNC1=CC(=O)C(=O)c2ccccc21 | 20 | 21µM* | 23µM* | -5% | 8.2µM*
O=C(NNC(=O)C1C2CCC(C2)C1C(=O)O)c1cccc(Cl)c1 (stereo unspecified) | 3 | 0% | 4% | 5% | 0%
COc1cc(-c2cnc3c(NC=O)cc(-c4cccc(C(=O)NCCN(C)C)c4)cn23)cc(OC)c1OC | 129 | 15µM* | -1% | 5% | ?
Cc1cccc(Nc2ncnc3onc(-c4ccc(Cl)cc4)c23)c1C | nt | -24% | nt | nt | -1%
COc1ccc(-c2cc3nc(C4CCN(C(=O)OC(C)(C)C)CC4)c(C(=O)Nc4cc(C)cc(C)c4)cn3n2)cc1 | nt | 16µM* | nt | nt | ?
O=C(c1cc(C2CC2)nc2ccc(Br)cc12)N1N=C(C(F)F)CC1(O)C(F)F (stereo unspecified) | ? | 16µM* | -53% | ? | 16µM*
Cc1ccc(SCc2ccc(C(=O)N3CCCC3)cc2)cc1 | -3 | ? | -16% | -21% | 5%
CCOc1cc(CNc2ccc(O)cc2)cc(Cl)c1OCc1ccccc1 | nt | 16µM* | nt | nt | 21µM*
COc1ccc2nc3cc(Cl)ccc3c(C#N)c2c1 | 18 | 2% | 9% | 8% | 14%
CC(c1ccccc1C(=O)O)c1cc(F)cc2ccccc12 (stereo unspecified) | 31 | ? | -20% | -19% | -4%
